In PubChem BioAssay AID903 (National Center for Advancing Translational Sciences (NCATS), 2007):
Hit rate of the full screen: of about 55,000 compounds, about 340 (0.62%) were called active. A call without a number means that no potency is given here. About 3% were inconclusive and are not listed. Calls follow the shape of the dose curve; as a rule, active = well fitted cell-killing curve with a large enough effect; inconclusive = small, poorly fitted or top-dose-only effect; inactive = no such curve, though single readings can be large or run the other way. Only a selection was taken, and actives are over-represented in it overall.

Experiment: qHTS Screen for Compounds that Selectively Target Cancer Cells with p53 Mutations: Cytotoxicity of p53 Null Cells at the Permissive Temperature; also: nearly all actives have a fitted effect of over 55% in size
Settings: H1299-neo p53 null cells, ATP luminescence, 24 h, 32C; series mostly up to 46.1 µM
Excerpt: NIH Chemical Genomics Center [NCGC] NIH Molecular Libraries Screening Centers Network [MLSCN] MLSCN Grant: 1 X01 MH079844-01 Assay Submitter (PI): Dr. SUN, YI, University of Michigan NCGC Assay Overview: Synthetic Lethal Screen for Compounds to Kill Cancer Cells with p53 Mutation. Tumor suppressor gene p53 serves as a major cellular barrier against tumorigenesis. […] The goal of this screening is to identify small molecule probes that selectively kill cancer cells with mutations in p53. This screening was carried out using two lines of H1299 lung cancer cells. The H1299-p53 A138V line express a temperature sensitive p53 mutant (p53ts) in which the mutant p53 protein (A138V) is in the mutant confirmation when grown at 39C (the nonpermissive temperature) and in the wild type conformation when grown at 32C (the permissive temperature). A H1299-neo line (p53 null) grown at both 39C and 32C were used as counter-screens to filter out false positive associated with temperature shifting. The small molecular compounds that selectively target mutant p53-containing cancer cells were selected as candidate probes for further study. A cytotoxicity assay based on the measurement of ATP contents in cells was used in this screen. Concentration-responses of all the compounds in the library collection were determined in qHTS using the cell lines and temperature conditions as above.
NCGC Assay Protocol Summary: Both the H1299-p53A138V and H1299-neo cell lines were provided by Dr.Yi Sun, a PI at the University Michigan. The cells were maintained and cultured at 37C. The resuspended frozen cells were used to plate the cells in the 1536-well assay plates at a density of 600 cells per well in 5 ul medium. The assay plates with the cells were incubated at 37C for 16 to 30 hours before the experiments. The library compounds in DMSO solution were added to the cells in assay plates and incubated 24 hours at 39C (for mutant p53 conformation) or 32C (for normal p53 conformation as control). An ATP_lite assay kit (PerkinElmer) was used to determine the cell viability. Tomaxifen (100uM) was used as the positive control for cell killing. Data were normalized to the controls for basal activity (DMSO only) and 100% killing (100uM tamoxifen). AC50 values were determined from concentration-response data modeled with the standard Hill equation. P53 assay protocol: 1. Reagent; 5 uL H1299-p53A138V or H1299-neo cell cells/well 2. Time; overnight; 37C incubation 3. Compounds; 23 nL; 5.9 nM to 46 uM 4. Controls; 23 nL; Tamoxifen 100 uM 5. Time; 24 hr; 32C incubation 6. Reagent; 3 uL; ATP_Lite reagent 7. Time; 20 min; Room Temperature 8. Detection; Luminescence; Viewlux plate reader Keywords: p53, synthetic lethal, cancer, cell viability, cytotoxicity, H1299 cell line, luminescence, MLSMR, MLSCN, NIH Roadmap, qHTS, NCGC
Potency is read from the fitted curve at half-maximal effect.

Row | Structure (SMILES) | Potency | activity change, negative = cytotoxicity
1 | Cc1ccc(CSCC(N)C(=O)O)cc1 (configuration not stated) | inactive | –
2 | CCOc1ccc(C(=O)Nc2ccc3nc4c(c(Nc5ccccc5OC)c3c2)CCCC4)cc1 | inactive | –
3 | COc1cccc(CNCc2c(C(=O)O)n(Cc3ccc(C)cc3)c3cc(C)ccc23)c1OC | inactive | –
4 | O=C(Nc1c2c(nc3ccccc13)CCCC2)c1ccccc1Br | inactive | –
5 | Cc1ccc(Cl)cc1NC(=O)CCC(=O)N1CC(C)Sc2ccccc21 (configuration not stated) | inactive | –
6 | Cc1cc(-c2ccc(C)c(S(=O)(=O)N3c4ccccc4CC3C)c2)on1 (configuration not stated) | inactive | –
7 | CC(C)c1ccc(NC(=O)c2ccc3c(O)c(S(=O)(=O)c4ccccc4)c(=O)[nH]c3c2)cc1 | 12.6 µM (active) | –
8 | COc1ccc(CCNC(=O)c2cc(=O)c3c(C)cc(C)cc3o2)cc1OC | inactive | –
9 | Cc1nn2c(=O)cc(COC(=O)c3cccc(NC(=O)COc4ccccc4Cl)c3)nc2s1 | 12.6 µM (active) | –
10 | COc1ccc(NC(=O)Nc2cccc(-c3noc(C)n3)c2)cc1 | inactive | –
11 | O=C(NC1CCCC1)C(c1ccccn1)N(C(=O)c1csnn1)C1CCCC1 (configuration not stated) | inactive | –
12 | COc1ccc(CCNC(=O)c2c3c(nc4ccccc24)C(=O)N(C2CCCCC2)C3)cc1OC | inactive | –
13 | CCCCc1nn2c(=O)cc(COC(=O)c3cccc(NC(=O)COc4ccccc4)c3)nc2s1 | inactive | –
14 | Cc1ccc(C2CCN(C(=O)c3cnn(-c4ccccc4Cl)c3C3CCN(C(=O)OC(C)(C)C)CC3)C2)cc1 (configuration not stated) | inactive | –
15 | CCCC(=O)Nc1cccc(NC(=S)NC(=O)C(C)Oc2ccc(Cl)cc2Cl)c1 (configuration not stated) | inactive | –
16 | COC(=O)c1ccc(NC(=O)CSc2nncc3ccc(OC)c(OC)c23)cc1 | inactive | –
17 | Cc1nnc(N2CCC(C(=O)Nc3ccc(F)cc3)CC2)c2nn(-c3ccc(Cl)cc3)c(C)c12 | inactive | –
18 | COc1ccc(-n2ccn(CC(=O)Nc3ccc(C)c(C)c3)c(=O)c2=O)cc1OC | inactive | –
19 | COc1ccc(CCNC(=O)CN2C(=O)COc3ccc(S(=O)(=O)N4CCCC4)cc32)cc1OC | inactive | –
20 | CCOc1ccc(CCNC(=O)c2cc3c(=O)n(C)c4ccccc4c3n2C)cc1 | inactive | –
21 | CCOc1ccc(NC(=O)c2ncoc2-c2ccco2)cc1 | 12.6 µM (active) | –
22 | Cc1ccc(C(=O)Nc2ccc3[nH]c(=O)c(=O)[nH]c3c2)cc1 | inactive | –
23 | CCN(CC)S(=O)(=O)c1nnc(NC(=O)COc2ccccc2Cl)s1 | inactive | –
24 | COC(=O)CSc1ccc2nnc(CCNS(=O)(=O)c3ccc(C)cc3)n2n1 | inactive | –
25 | O=C(CSc1nc2ccccc2[nH]1)Nc1nc(-c2ccccc2)c(-c2ccccc2)o1 | inactive | –

Row | Structure (SMILES) | Potency | activity change, negative = cytotoxicity
26 | Cc1ccc(CSc2nc3cccnc3n2Cc2ccc(C(=O)NC3CC3)cc2)cc1 | 2.51 µM (active) | –
27 | O=S(=O)(c1ccc(Br)cc1)c1nnn2c1nc(NC1CCCCCC1)c1sccc12 | inactive | –
28 | Cc1cc(C)cc(OC(C)C(=O)Nc2nc3c(s2)CCCC3)c1 (configuration not stated) | inactive | –
29 | Cc1cc(=O)n(CC(=O)Nc2cccc([N+](=O)[O-])c2)c(-n2nc(C)cc2C)n1 | inactive | –
30 | CN(C)CCCNC(=S)NCc1ccc(Cl)cc1 | inactive | –
31 | Cc1cccc(-n2ncc(C(=O)N3CCC(C)CC3)c2C2CCN(C(=O)OC(C)(C)C)CC2)c1 | inactive | –
32 | Cc1cccc(-c2nnc(SCC(=O)N3CCCc4ccccc43)o2)c1 | inactive | –
33 | CCc1nc2cccnc2n1-c1ccc(CC(=O)Nc2c(C)cccc2C)cc1 | inactive | –
34 | COC(=O)c1cnn(-c2ccc(C(=O)Nc3ccc(OC(F)(F)F)cc3)cc2)c1N | inactive | –
35 | CCOC(=O)c1cccc(NS(=O)(=O)c2cn(C)c(C)n2)c1 | inactive | –
36 | Cc1cccc(N2CCN(C(=O)c3ccc(Nc4nc5ccccc5n5nnnc45)cc3)CC2)c1C | inactive | –
37 | CCOC(=O)c1c(/N=C/c2cc(C)ccc2O)sc2c1CCC2 | inactive | –
38 | C/C=C/c1ccc(OCCOc2ccc(C=O)cc2OC)c(OC)c1 | inactive | –
39 | CCOc1ccc(C(O)Cc2nc3ccccc3n2C)cc1 (configuration not stated) | inactive | –
40 | O=C(NC1CC(=O)N(c2ccc(Cl)cc2)C1)C1CCCC1 (configuration not stated) | inactive | –
41 | O=C(NC1CCCCC1)c1ccc(Cn2c(SCc3ccccc3)nc3cccnc32)cc1 | inactive | –
42 | Cn1nnc2c(N3CCN(c4ccccc4)CC3)ncnc21 | inactive | –
43 | O=C(COc1nc2ccccc2nc1N1CCOCC1)NCC(F)(F)F | inactive | –
44 | CC(C)(C)c1ccc(C(=O)NCC(c2ccco2)S(=O)(=O)c2ccc(F)cc2)cc1 (configuration not stated) | inactive | –
45 | COc1ccccc1Nc1c2c(nc3ccc(NC(=O)/C=C/c4cc(OC)c(OC)c(OC)c4)cc13)CCCC2 | 15.8 µM (active) | –
46 | COc1cccc(CNC(=O)C(NS(=O)(=O)c2ccc3nc(C)sc3c2)C(C)C)c1 (configuration not stated) | inactive | –
47 | Cc1ccc(NC(=S)NC(=O)/C=C/c2ccc(Cl)cc2)cc1 | inactive | –
48 | COc1ccc2oc(=O)c(-c3cn4c(n3)sc3cc(OC)ccc34)cc2c1 | inactive | –
49 | COc1ccc2oc(-c3cccc(NC(=O)CSc4ccc(Cl)cc4)c3)nc2c1 | inactive | –
50 | COc1ccc(N2CCN(S(=O)(=O)CCNC(=O)C(c3ccccc3)c3ccccc3)CC2)cc1 | inactive | –

Row | Structure (SMILES) | Potency | activity change, negative = cytotoxicity
51 | Cc1cccc2c(=O)cc(CSc3ccccc3NC(=O)C(C)C)[nH]c12 | inactive | –
52 | O=C(NCc1ccccc1Cl)C1=Cc2cc(Br)ccc2OC1 | inactive | –
53 | Cc1cc(SCC(=O)NCCN2C(=O)CSC2=O)nc2ccccc12 | inactive | –
54 | COc1ccccc1N1CCN(C(=O)C2CCN(S(=O)(=O)c3c(C)noc3/C=C/c3ccc(C)cc3)CC2)CC1 | inactive | –
55 | COc1ccc(CCN2C(=O)C3CC=C(C)CC3C2=O)cc1OC (configuration not stated) | inactive | –
56 | COc1ccc2c(c1)Cc1sc(NC(=O)c3ccccc3Br)nc1-2 | inactive | –
57 | O=C(Nc1ccc(Br)cc1)c1cc2nc(-c3ccccc3)cc(-c3ccccc3)n2n1 | inactive | –
58 | O=C(Nc1nc2c(s1)CCCC2)c1ccccc1F | 6.31 µM (active) | –
59 | CCCCC1N2CC3([N+](=O)[O-])CN1CC([N+](=O)[O-])(C2)C3(C)C (configuration not stated) | inactive | –
60 | COc1ccc2cc(-c3nc(Cl)c4c5c(sc4n3)CC(C)CC5)c(=O)oc2c1 (configuration not stated) | inactive | –
61 | COc1ccc(OC)c(NC(=O)Cn2c(=O)n(Cc3ccccc3)c(=O)c3ccccc32)c1 | inactive | –
62 | COc1cc(C(=O)N2CCN(C(=O)COc3cccc(C)c3)CC2)cc(OC)c1OC | inactive | –
63 | CCOC(=O)CN1C(C(=O)c2ccccc2)=C(OC(=O)C(C)(C)C)c2ccccc2S1(=O)=O | inactive | –
64 | Brc1ccc(-c2csc(N/N=C/c3ccc4c(c3)OCO4)n2)cc1 | inactive | –
65 | O=C(Nc1ccccc1F)c1ccccc1-c1ccccc1 | inactive | –
66 | CCCCn1c(=O)c2oc3ccccc3c2n(CC(=O)Nc2ccccc2OC)c1=O | inactive | –
67 | CCOc1ccc(NC(=O)CCc2c(C)nn(-c3ccc(N4CCCC4)nn3)c2C)cc1 | inactive | –
68 | CCOC(=O)C1=C(c2ccccc2)Nc2ncnn2C1c1ccc(Cl)cc1 (configuration not stated) | inactive | –
69 | O=c1c(Cl)c(NCc2ccc(F)cc2Cl)cnn1C12CC3CC(CC(C3)C1)C2 | inactive | –
70 | CCCCOc1ccc(Cn2c(=O)oc3ccc(C)cc32)cc1OC | inactive | –
71 | CCOc1ccccc1NC(=O)C1CCCN(S(=O)(=O)c2cn(C)cn2)C1 (configuration not stated) | inactive | –
72 | Cn1c(=NC(=O)c2ccc3c(c2)OCCO3)sc2cc(S(C)(=O)=O)ccc21 | inactive | –
73 | Cc1ccc(CCNC(=O)C2CCN(c3nnc(-n4cccc4CNc4ccc(C)cc4)s3)CC2)cc1 | inactive | –
74 | CCCS(=O)(=O)Nc1cccc(-c2cn3ccsc3n2)c1 | inactive | –
75 | CCCN(CCC)c1c([N+](=O)[O-])c(=O)oc2ccccc12 | inactive | –

Row | Structure (SMILES) | Potency | activity change, negative = cytotoxicity
76 | CC1CCc2noc(NC(=O)c3ccc([N+](=O)[O-])cc3)c2C1 (configuration not stated) | inactive | –
77 | COC(=O)c1ccc(NC(=O)c2cnn(-c3ccc(Cl)cc3)c2C2CCN(C(=O)OC(C)(C)C)CC2)cc1 | inactive | –
78 | COc1ccc(-c2cc3ccc(OCc4nn[nH]n4)cc3oc2=O)cc1 | 12.6 µM (active) | –
79 | CCn1c(SCC(=O)Nc2ccc(C)cc2)nc2nc3c(cc2c1=O)CCCC3 | inactive | –
80 | CCOC(=O)c1c(C)[nH]c(C)c1S(=O)(=O)N1CCC(C(=O)Nc2ccc(C)c(Cl)c2)CC1 | inactive | –
81 | N#C/C(=C\c1ccccc1F)c1nc2ccccc2c(=O)[nH]1 | inactive | –
82 | CCC(=O)N1CCc2cc(S(=O)(=O)CCC(=O)N3CCN(c4ccccc4F)CC3)ccc21 | inactive | –
83 | CCOc1cc(CNCc2ccccn2)ccc1OCC(=O)NC(C)(C)C | inactive | –
84 | O=c1c2cccnc2n(Cc2cccc(F)c2)c(=O)n1Cc1ccccc1Cl | inactive | –
85 | N#CC1(NC(=O)COc2ccc3oc4ccccc4c3c2)CCCCC1 | inactive | –
86 | Cc1ccc2[nH]c3c(=O)n(CC(=O)NC(C)C)ncc3c2c1 | inactive | –
87 | Cc1cccc(C)c1-n1ncc(C(=O)NCCCN2CCCCC2)c1C1CCN(C(=O)OC(C)(C)C)CC1 | inactive | –
88 | Cc1nn(-c2nc(-c3ccccc3)cc(C(F)(F)F)n2)c(C)c1Cl | inactive | –
89 | CCCOc1ccc(-c2cccc(NS(=O)(=O)c3ccccc3)c2)nn1 | inactive | –
90 | Cc1ccccc1-n1c(C)cc(/C=C2\NC(=O)NC2=O)c1C | 11.2 µM (active) | –
91 | COc1cccc(CNC(=O)c2ccc3c(c2)N(Cc2ccc(C(F)(F)F)cc2)C(=O)c2ccccc2S3)c1OC | inactive | –
92 | CC1CCCN(Cc2c(O)ccc3c(=O)c(Oc4ccc(C(C)(C)C)cc4)c(C(F)(F)F)oc23)C1 (configuration not stated) | inactive | –
93 | Cc1csc2nc(COc3ccc(NC(=O)COc4ccccc4)cc3)cc(=O)n12 | inactive | –
94 | Cc1ccccc1NC(=O)c1c(NC(=O)c2ccccc2F)sc2c1CCC(C)C2 (configuration not stated) | inactive | –
95 | O=C(CC1N=C2c3ccccc3N=C(SCc3ccc(F)cc3)N2C1=O)NCc1cccs1 (configuration not stated) | inactive | –
96 | COC(=O)/C(NC(C)=O)=C(\C)c1ccc(Cl)cc1 | inactive | –
97 | COc1ccc(NC(=O)c2ccco2)cc1NC(=O)c1ccc(C#N)cc1F | – | -5.82% [at 9.22 µM] (inactive)
